Bfl-1 A1 inh: inhibitors of the anti-apoptotic protein A1, read as caspase activation | MEF A1-2A-BIM cells, Caspase-Glo 3/7 luminescence, 3 h; percent of clofoctol response, vehicle zero | caspase activation, % (no concentration beside the values) | hit rate 0.066% among 330,000 | AID 2462;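 active means over half of replicate activation scores above 10%, or exactly half above 10 with the replicate mean above 10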
HSV augment: HSV replication enhancement; HSV replication augmentation in cells, fold increase; maximum fold increase; hit rate 0.005% among 220,000; AID 1956; in the data active means maximum fold increase above about 1.5; tested in PC3 cells
H9c2 TAG inh: triacylglycerol accumulation inhibition; hit rate 0.66% among 230,000; AID 651582; inhibition, % at 12.5 µM; H9c2 cells, Nile Red lipid (TAG) fluorescence; cells loaded with 200 µM oleic acid;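 active means pattern-corrected inhibition of lipid staining of at least 50% with the nuclear-stain viability signal not falling by more than 50%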;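 further: 0% = DMSO wells and 100% = triacsin C control wells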
Efflux pump inh: antifungal efflux pump inhibition, Nile Red retention | S. cerevisiae Candida pump triplex | inhibition, % at 10 µM | hit rate 0.44% among 330,000 | AID 485275;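 active means plate passing quality check with inhibition over a set limit, or well fluorescence over plate mean plus 4 SD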;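 further: Nile Red retained in pooled yeast measured as flow cytometry median fluorescence; 0% = buffer negative control and 100% = Enniatin B positive control; higher means more Nile Red kept so more efflux inhibition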
NPR1 activator: GC-A (human) enzyme activation; HEK293 GC-A cells, cGMP TR-FRET, EC30 ANP; 0% at EC30 ANP, 100% saturating ANP; AID 1671463; activation, % at 10 µM; P16066; hit rate 0.14% among 370,000; in the data active means activation above about 40%
NPR2 activator: GC-B (human) receptor activation; activation, % at 10 µM; hit rate 0.11% among 370,000; HEK293-GC-B cells, CNP EC30, cGMP TR-FRET; 0% at EC30 CNP, 100% saturating CNP; P20594;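 active means activation at 10 µM reaching about 35% in either raw or pattern-adjusted values, limit read from the data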
Cmpd fluor yeast: flagged as fluorescent in efflux inhibitor counter-screen. shares compounds with Efflux pump inh. S. cerevisiae AD/pABC3, compound fluorescence, flow cytometry. fluorescence ratio to DMSO, % at 10 µM. hit rate 4% among 1,700;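 active means fluorescence ratio to DMSO above its plate's cutoff, the plate mean ratio plus 5 SD, cut at about 210% in these data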;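 further: unstained yeast with no Nile Red so the signal is compound autofluorescence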
CaMdr1 efflux inh: inhibitors of Candida albicans Mdr1 efflux pump | shares compounds with Efflux pump inh | S. cerevisiae AD/CaMDR1, Nile Red efflux, flow cytometry | inhibition, % at 10 µM | hit rate 1% among 1,700; in the data active means inhibition above about 26%;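 further: 0% = DMSO vehicle and 100% = reference inhibitor; higher means more Nile Red retained so more efflux inhibition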
CaCdr2 efflux inh: blocks the Candida albicans Cdr2 efflux pump in yeast; S. cerevisiae AD/CaCDR2, Nile Red retention, flow cytometry; shares compounds with Efflux pump inh; hit rate 4% among 1,700; Nile Red retention ratio vs DMSO, % at 10 µM; in the data active means Nile Red retention ratio vs DMSO above about 190%;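 further: higher ratio means more blocking of Cdr2 efflux of the dye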
Cdr1 pump inh: Candida Cdr1 efflux pump inhibition. shares compounds with Efflux pump inh. S. cerevisiae AD/CaCDR1, Nile Red efflux, flow cytometry. inhibition, % at 10 µM. hit rate 1% among 1,700. AID 588522;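 active means inhibition above the screen-wide mean plus twice its standard deviation, cut at about 32% in these data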
Numbers without * were called inactive; i = inactive; · = not tested or not shown. Shown are actives, neighbours in structure and some others; about 1% of the full set was active somewhere.

SMILES | Bfl-1 A1 inh | HSV augment | H9c2 TAG inh | Efflux pump inh | NPR1 activator | NPR2 activator | Cmpd fluor yeast | CaMdr1 efflux inh | CaCdr2 efflux inh | Cdr1 pump inh
O=C(Oc1ccccc1/C=C\C(=O)c1cc2ccccc2o1)c1ccccc1 | -1 | i | · | 16* | -5 | -3 | 103 | 0 | 100 | 0
CC(C)NC(=O)N[C@H]1C[C@@H]2O[C@@H](CO)CC[C@@H]2O[C@@H]1CCc1ccc(-c2ccc(F)cc2)cc1 | · | · | · | · | 5 | -13 | · | · | · | ·
COc1ccc(CCOC(=O)c2ccc(N)c([N+](=O)[O-])c2)cc1 | 0 | · | -20 | 6.6* | 3 | 0 | 102 | 0 | · | 0
Cc1ccc(C2C(C#N)=C(N)Oc3cc(N)ccc32)cc1 (centres undefined) | 0 | · | · | 0 | 25 | 4 | · | · | · | ·
O=C(N/N=C\c1ccc(F)cc1)c1ccc(F)cc1 | -1 | i | -13 | 0 | 1 | -2 | · | · | · | ·
CN1CCN(Cc2cc(Cl)c3cccnc3c2OC(=O)c2cccs2)CC1 | 1 | i | · | 11* | -9 | -7 | 97 | 0 | 98 | 0
Nc1nc(Nc2ccccc2)nc(NCc2ccco2)c1[N+](=O)[O-] | -1 | i | · | 0 | 47* | 11 | · | · | · | ·
Cc1cc(C)cc(NC(=O)c2ccc(NC3=NC4CS(=O)(=O)CC4S3)cc2)c1 (centres undefined) | 0 | · | -4 | 0.9* | 0 | 2 | 83 | 0 | 95 | 0
O=S(=O)(c1sccc1Br)n1c(CN2CCOCC2)nc2ccccc21 | · | · | · | · | -14 | -16 | · | · | · | ·
CCC1(c2ccccc2)NC(=O)N(CC(=O)N(C)Cc2ccccc2)C1=O (centres undefined) | 1 | · | · | 1.1* | -3 | -4 | 99 | 0 | 112 | 0
CC[n+]1c(/C=C/c2ccc(OC)c(OC)c2)ccc2ccccc21 | 0 | · | -4 | 0.7* | -1 | -6 | 177 | 0 | 107 | 0
O=C(O)c1ccccc1-c1ccc(/C=c2\sc3nc4cc(Br)cnc4n3c2=O)o1 | -1 | · | · | 0 | · | · | · | · | · | ·
O=c1oc2ccccc2c(N2CCCCC2)c1[N+](=O)[O-] | 0 | i | · | 1.2* | 3 | 2 | 100 | 0 | 98 | 0
COCCn1c(=S)[nH]c2sc3c(c2c1=O)CCCC3 | 0 | · | · | 1.1* | 4 | 0 | 87 | 0 | 89 | 0
O=C(Nc1ccccc1O)c1ccccc1O | -5 | i | 14 | 1.1* | 9 | 3 | 105 | 0 | 97 | 0
CCN(Cc1ccccc1)C(c1ccncc1)c1nnnn1C(C)(C)C (centres undefined) | 0 | i | · | 0.4* | -2 | -6 | 102 | 0 | 107 | 0
O=C(/C=C/c1ccc(OCCCF)cc1)NCc1ccc(Cl)cc1 | -1 | · | 14 | 0 | 0 | -2 | · | · | · | ·
Cc1cc(C)cc(NC(=O)Cc2ccc(NC3=NC4CS(=O)(=O)CC4S3)cc2)c1 (centres undefined) | 0 | · | 16 | 0 | -3 | -5 | · | · | · | ·
COc1ccc(CNC(=O)Nc2nc(C(N)Cc3ccc(F)cc3)cs2)cc1 (centres undefined) | · | · | 20 | · | -1 | -1 | · | · | · | ·
O=C(CSc1nnc(-c2ccccc2O)n1Cc1ccccc1)NNC(=O)c1ccccc1O | 0 | i | 8 | 29* | -2 | -12 | 91 | 0 | 97 | 0
CC(CNC(=O)c1ccc(C(C)(C)C)cc1)CN(C)C (centres undefined) | 0 | · | · | 2.0* | 0 | 4 | 100 | 0 | 96 | 0
O=C(CNC(=O)c1nn(Cc2ccccc2)c(=O)c2ccccc12)Nc1ccc(F)c(F)c1F | -1 | · | 4 | 0.9* | -2 | 7 | 101 | 0 | 108 | 0
Cn1c(=O)c(=O)n(C)c2cc(S(=O)(=O)N3CCN(c4ccccc4Cl)CC3)ccc21 | · | · | · | · | -3 | 0 | · | · | · | ·
CCC(C)NC(=O)c1ccc(CSc2nc3ccncc3n2Cc2ccc(F)cc2)cc1 (centres undefined) | 0 | i | -9 | 0 | 1 | 5 | 110 | 0 | 92 | 0
C[C@@]12C(=O)Nc3cc(Cl)ccc3C(=O)N1[C@H]1c3cc(Cl)ccc3OC[C@@H]1[C@@H]2c1ccccc1 | 0 | · | 25 | 0 | 0 | 6 | 97 | 0 | 102 | 0
SMILES | Bfl-1 A1 inh | HSV augment | H9c2 TAG inh | Efflux pump inh | NPR1 activator | NPR2 activator | Cmpd fluor yeast | CaMdr1 efflux inh | CaCdr2 efflux inh | Cdr1 pump inh
COc1ccc(S[C@]2(C(=O)N3CCOCC3)CC(=O)N(C(=O)c3ccccc3)[C@@H]2c2ccc(OC)cc2)cc1 | · | · | · | · | -5 | -9 | · | · | · | ·
O=C(CSc1ccc(Br)cc1)N1CCN(S(=O)(=O)c2ccccc2)CC1 | 0 | · | 10 | 2.0* | -6 | -2 | 104 | 0 | 105 | 0
COC(=O)c1c(NC(=O)Cc2cccs2)sc2c1CCC(C)C2 (centres undefined) | 0 | i | · | 0 | 4 | 0 | · | · | · | ·
CC(=O)N1CCN(C(=O)c2cccc(S(=O)(=O)N3c4ccccc4CC3C)c2)CC1 (centres undefined) | 1 | · | 6 | 0 | -3 | 2 | · | · | · | ·
CCCCCCCCN1C(=O)[C@@H](CC(=O)NCCc2ccccc2OC)C[C@@]2(C(=O)OC)C1=C[C@H](COCc1ccccc1)O[C@@H]2C | · | · | · | · | 0 | 3 | · | · | · | ·
CCCC[C@H]1C2CC(OC(=O)Nc3cccc(F)c3)C(C2)[C@H]2CCCCN21 (some centres undefined) | · | · | · | · | -1 | 7 | · | · | · | ·
CCSc1nc2c(c(=O)[nH]1)C(c1ccncc1)C(C(=O)OC(C)C)=C(C)N2 (centres undefined) | 1 | i | 19 | 0.4* | -2 | -5 | 92 | 0 | 107 | 0
O=C(Cc1ccc(F)cc1)OCC(=O)N1CCN(S(=O)(=O)c2ccc(Cl)cc2)CC1 | 0 | · | 16 | 0.5* | 2 | -2 | 105 | 0 | 95 | 0
CCn1ncc(Br)c1C(=O)Nc1ccc(F)cc1F | 0 | i | · | 0 | -4 | 2 | · | · | · | ·
Cc1c(NC(C)c2ccccc2O)c(=O)n(-c2ccccc2)n1C (centres undefined) | -1 | i | · | 8.2* | 0 | -1 | 106 | 0 | 89 | 0

Screening data: PubChem, several laboratories
